In PubChem BioAssay:

System: not listed separately
Assay: compound binding in COS7 lysate, probe aLAP1, primary screen, cell lysate, small-molecule microarray (AID 1124);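 also: lysate comes from COS7 cells expressing LAP1 and is applied at 0.3 µg/mL; score merges spot fluorescence near 667 nm with signal-to-noise over triplicate slides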
Conditions: probe aLAP1, fluorescence, higher = more signal

Row | SMILES | composite z-score
1 | CCC1=C2CN(Cc3ccccc3Br)[C@@H]([C@@H](O)Cc3ccccc3)C2C=CCC1 (some centres not stated) | -0.0566
2 | COCCOC(=O)N1C(=O)[C@@]2(c3cc(C#CCC(C(=O)OC)C(=O)OC)ccc31)[C@H](c1ccccc1OCCO)N1[C@H](c3ccccc3)[C@H](c3ccccc3)OC(=O)[C@H]1[C@@H]2C(=O)N1CCCCCCC1 | 0.385
3 | CO[C@@H]1COC(=O)[C@@H]2CCCN2C(=O)CC=C[C@@H](C)[C@H](OC)COC(=O)[C@@H]2CCCN2C(=O)CC=C[C@H]1C | 0.169
4 | C=C(COC)/C(=C/C[C@H](OC(C)=O)c1ccc(OCCO)cc1)c1cnc2ccccc2c1 | -0.0578
5 | CC(=O)Nc1ccc([C@H]2[C@H](C)CC[C@H]3C(=O)N4[C@@H](CC[C@@H](C)[C@@H]4c4ccc(NC(C)=O)cc4)C(=O)N32)cc1 | 0.264
6 | CN(C)CCCC[C@@H]1NC(=O)[C@@H]2C[C@H](C(=O)O)[C@H](c3ccc(O)cc3)N2C1=O | 0.324
7 | C[C@@H]1CC[C@H]2C(=O)N3[C@@H](CC[C@@H](C)[C@@H]3c3cccc(N4CCOCC4)c3)C(=O)N2[C@H]1c1cccc(Br)c1 | 0.336
8 | CCCN1C(=O)[C@@]2(CCS(=O)(=O)c3ccccc3)N=C(c3ccc(OCCCO)cc3)O[C@H]2c2ccccc21 | 0.163
9 | O=C(O)[C@@H]1Cc2c([nH]c3ccccc23)[C@@H](c2ccccc2)N1 | -0.0124
10 | C[C@@H]1CC[C@H]2C(=O)N3CCC[C@H]3C(=O)N2[C@H]1c1ccc(Br)cc1 | 0.123
11 | CCC#CCN(Cc1ccccc1Br)[C@H](/C=C/c1ccccc1)[C@@H](O)Cc1ccccc1 | 0.162
12 | [N-]=[N+]=NCc1ccccc1C[C@]1(C(N)=O)N=C(c2ccc(OCCCO)cc2)O[C@H]1c1ccccc1CN=[N+]=[N-] | 0.641
13 | C=CCC(OC(C)=O)[C@@H]1[C@@H](N(Cc2ccc(-c3ccccc3)cc2)C(=O)c2ccc(-c3ccccc3)cc2)c2cc(OCCCO)ccc2N1C(=O)Cc1ccc(OC)cc1 (some centres not stated) | 0.061
14 | O=C1C[C@@](C(=O)NC2CC2)(c2ccc([N+](=O)[O-])cc2)[C@@H](c2ccc(CO)cc2I)N1CC12CC3CC(CC(C3)C1)C2 | 2.12
15 | Cc1ccc(N2C(=O)c3ccccc3[C@@H](C(=O)NCC(F)(F)F)[C@@H]2c2ccc(CO)cc2)nc1 | -0.415
16 | C=CC[C@]1(C(=O)O)N=C(c2ccc(OCCCO)cc2)O[C@H]1c1ccccc1 | 0.563

System: Sam68 (KHDRBS1)
Assay: Sam68 small-molecule binders, primary screen, biochemical, small-molecule microarray, 635 nm fluorescence (AID 1125);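 also: score merges 667 nm channel intensity with signal to noise over triplicate slides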
Conditions: small-molecule microarray binding, higher = more signal

Row | SMILES | composite z-score
17 | COc1ccc(CCN2C(=O)[C@@]3(c4ccc([N+](=O)[O-])cc4)CC(=O)N(CC45CC6CC(CC(C6)C4)C5)[C@@H]3c3ccc(CO)cc32)cc1 | 0.644
18 | C=CCN1C(=O)[C@@]2(Cc3ccccc3)N=C(c3ccc(OCCCO)cc3)O[C@H]2c2ccccc21 | 1.29
19 | CN1CCC(CCCO)=CC1C1CC1 (configuration not stated) | 0.0585
20 | CC(C)N1CC=CC23O[C@@H]4/C=C\CCCOC(=O)C4[C@H]2C(=O)N(CCCCCO)[C@@H]3C1=O (some centres not stated) | -1.74
21 | COCCOC(=O)N1C(=O)[C@@]2(c3cc(C#CCC(C(=O)OC)C(=O)OC)ccc31)[C@H](C(=O)N1CCN(c3ncccn3)CC1)[C@H]1C(=O)O[C@H](c3ccccc3)[C@H](c3ccccc3)N1[C@@H]2c1ccc(O)cc1 | 1.3
22 | CCC(=O)[C@]12O[C@@]3([C@@H]4C(=O)OCC[C@@H]41)N(Cc1ccccc1)C(C)=C(C(=O)OC)[C@@H](c1ccccc1)N3C2=O | -1.07
23 | COC(=O)[C@@]1(Cc2ccc(OC)cc2)[C@H]2c3cc(C(=O)N(C)C)n(Cc4ccc(C)c(F)c4F)c3C[C@H]2CN1C(=O)c1ccccc1 | 0.138
24 | COc1cc(CO)cc(I)c1O[C@H]1C=C(C(=O)NCCO)C[C@@H](NCCc2c[nH]c3ccccc23)[C@@H]1O | 1.12
25 | Cc1ccc(N2C(=O)c3ccccc3[C@](C)(C(=O)O)[C@@H]2c2ccc(CO)cc2)nc1 | -1.17
26 | COC(=O)[C@@]1(Cc2ccccc2)[C@H]2c3cc(C(=O)N4CCCC4)n(CCN4CNCC4=O)c3C[C@H]2CN1C(=O)c1ccccc1 | 0.28
27 | CO[C@@H]1COC(=O)[C@H](C)NC(=O)CC=C[C@@H](C)[C@H](OC)COC(=O)[C@H](C)NC(=O)CC=C[C@H]1C | 0.315
28 | C=C(COC)/C(=C/C[C@@H](OC(C)=O)c1cccc(OCCO)c1)c1cc(C(=O)OC)ccc1OC | 0.539
29 | CCOC(=O)C[C@H]1[C@H](OC(=O)c2ccccc2-c2ccccc2)[C@@H](NC(=O)c2ccc(-c3ccccc3)cc2)c2cc(OCCCO)ccc2N1C(=O)Cc1ccc(OC)cc1 | 0.406
30 | [N-]=[N+]=NCc1ccccc1C[C@]1(C(=O)N2CCCCC2)N=C(c2ccc(OCCCO)cc2)O[C@H]1c1ccccc1CN=[N+]=[N-] | 1.29
31 | CO[C@H]1COC(=O)[C@@H](OCc2ccccc2)C=C[C@H](C)[C@@H](OC)COC(=O)[C@H](OCc2ccccc2)C=C[C@@H]1C | -0.693
32 | COCCOC(=O)N1C(=O)[C@@]2(c3cc(C#CCNC(N)=O)ccc31)[C@H](c1ccc(OCCO)cc1)N1[C@H](c3ccccc3)[C@H](c3ccccc3)OC(=O)[C@H]1[C@@H]2C(=O)Nc1nc2ccccc2s1 | 0.289
33 | CCOC(=O)C1=CC[C@@H](c2ccc(-c3ccc(OCc4ccccc4)cc3)c(OC)c2)N(S(=O)(=O)c2ccc(C)cc2)[C@H]1c1ccccc1 | 1.24
34 | Cc1ccc(S[C@]2(C(=O)O)CC(=O)N(Cc3ccccc3)[C@@H]2c2ccc(CO)cc2)cc1 | 0.401

Row | SMILES | composite z-score
35 | Cc1ccc(S[C@]2(C(=O)NC(C)C)CC(=O)N(Cc3cc(C(F)(F)F)cc(C(F)(F)F)c3)[C@@H]2c2ccc(CO)cc2I)cc1 | -0.733
36 | CO[C@@H]1COC(=O)[C@H](COCc2ccccc2)NC(=O)CC=C[C@@H](C)[C@H](OC)COC(=O)[C@H](COCc2ccccc2)NC(=O)CC=C[C@H]1C | -0.136
37 | CCC1=C2CN(Cc3ccccc3Br)[C@@H]([C@@H](O)Cc3ccccc3)C2C=CCC1 (some centres not stated) | 1.3
38 | COCCOC(=O)N1C(=O)[C@@]2(c3cc(C#CCC(C(=O)OC)C(=O)OC)ccc31)[C@H](c1ccccc1OCCO)N1[C@H](c3ccccc3)[C@H](c3ccccc3)OC(=O)[C@H]1[C@@H]2C(=O)N1CCCCCCC1 | 1.32
39 | CO[C@@H]1COC(=O)[C@@H]2CCCN2C(=O)CC=C[C@@H](C)[C@H](OC)COC(=O)[C@@H]2CCCN2C(=O)CC=C[C@H]1C | -0.149
40 | C=C(COC)/C(=C/C[C@H](OC(C)=O)c1ccc(OCCO)cc1)c1cnc2ccccc2c1 | 1.27
41 | CC(=O)Nc1ccc([C@H]2[C@H](C)CC[C@H]3C(=O)N4[C@@H](CC[C@@H](C)[C@@H]4c4ccc(NC(C)=O)cc4)C(=O)N32)cc1 | 1.31
42 | CN(C)CCCC[C@@H]1NC(=O)[C@@H]2C[C@H](C(=O)O)[C@H](c3ccc(O)cc3)N2C1=O | 0.916
43 | C[C@@H]1CC[C@H]2C(=O)N3[C@@H](CC[C@@H](C)[C@@H]3c3cccc(N4CCOCC4)c3)C(=O)N2[C@H]1c1cccc(Br)c1 | 1.16
44 | CCCN1C(=O)[C@@]2(CCS(=O)(=O)c3ccccc3)N=C(c3ccc(OCCCO)cc3)O[C@H]2c2ccccc21 | 1.3
45 | O=C(O)[C@@H]1Cc2c([nH]c3ccccc23)[C@@H](c2ccccc2)N1 | -0.188
46 | C[C@@H]1CC[C@H]2C(=O)N3CCC[C@H]3C(=O)N2[C@H]1c1ccc(Br)cc1 | -0.0235
47 | CCC#CCN(Cc1ccccc1Br)[C@H](/C=C/c1ccccc1)[C@@H](O)Cc1ccccc1 | -1.13
48 | [N-]=[N+]=NCc1ccccc1C[C@]1(C(N)=O)N=C(c2ccc(OCCCO)cc2)O[C@H]1c1ccccc1CN=[N+]=[N-] | 1.31
49 | C=CCC(OC(C)=O)[C@@H]1[C@@H](N(Cc2ccc(-c3ccccc3)cc2)C(=O)c2ccc(-c3ccccc3)cc2)c2cc(OCCCO)ccc2N1C(=O)Cc1ccc(OC)cc1 (some centres not stated) | 0.0768
50 | O=C1C[C@@](C(=O)NC2CC2)(c2ccc([N+](=O)[O-])cc2)[C@@H](c2ccc(CO)cc2I)N1CC12CC3CC(CC(C3)C1)C2 | 1.12
51 | Cc1ccc(N2C(=O)c3ccccc3[C@@H](C(=O)NCC(F)(F)F)[C@@H]2c2ccc(CO)cc2)nc1 | -1.85
52 | C=CC[C@]1(C(=O)O)N=C(c2ccc(OCCCO)cc2)O[C@H]1c1ccccc1 | 0.351
